Results filed as inconclusive are left out. The source made the active and inactive calls. Calls follow the shape of the dose curve; as a rule, active = well fitted cell-killing curve with a large enough effect; inconclusive = small, poorly fitted or top-dose-only effect, or effect the other way; inactive = no such curve, though single readings can be large or run the other way.
Potency is read from the fitted curve at half-maximal effect.

This assay can be described thus: Quantitative High-Throughput drug screen in 47 multiple myeloma cell lines against the NCATS MIPE library collection: OCIMY7_PLB cell viability assay (AID 1918987). Also: nearly all actives have a fitted effect of over 65% in size. The note with it: OCI-MY7 myeloma viability, CellTiter-Glo ATP, 48 h; series mostly up to 45.8 µM. The method, boiled down: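 qHTS format: cells plated (500/well), pin-dosed with MIPE 4.0 compounds, kept 48 h at 37 °C. Readout was CellTiter-Glo luminescence, median RLU.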
As to `C[C@@]12O[C@@H](C[C@]1(O)CO)n1c3ccccc3c3c4c(c5c6ccccc6n2c5c31)CNC4=O`, the Potency is 66.2 nM (active).

As for `CN(C)CC=CC(=O)Nc1cc2c(Nc3ccc(F)c(Cl)c3)ncnc2cc1O[C@H]1CCOC1`, the Potency is 372 nM (active).

As for `O=c1[nH]nc(Sc2ncc([N+](=O)[O-])s2)n1-c1ccc2c(c1)OCCO2`, the Potency was 935 nM (active).

For `COc1cc2c(NC3CCN(C(C)C)CC3)nc(C3CCCCC3)nc2cc1OCCCN1CCCC1`, the Potency is 16600 nM (active).

For `O=C(Nc1cc(C(F)(F)F)cc(C(F)(F)F)c1)c1cc(Cl)ccc1O`, the Potency was 1870 nM (active).

For `CCCCc1nc2cc(C=CC(=O)NO)ccc2n1CCN(CC)CC`, the Potency was 935 nM (active).

As to `Cn1cc(-c2[nH]c3cc(NC(=O)[C@H](N)C4CCCCC4)cc4c3c2C=NNC4=O)cn1`, the Potency is 6620 nM (active).

For the molecule `O=C(C=Cc1cccc(S(=O)(=O)Nc2ccccc2)c1)NO`, the Potency was 2150 nM (active).

`CC(=O)OCC(=O)[C@@]1(O)[C@H](C)C[C@H]2[C@@H]3C=C(C)C4=Cc5c(cnn5-c5ccccc5)C[C@]4(C)[C@@H]3[C@@H](O)C[C@@]21C`: the Potency was 7430 nM (active).

For the molecule `CC1(C)CCC(c2ccc(Cl)cc2)=C(CN2CCN(c3ccc(C(=O)NS(=O)(=O)c4ccc(N[C@H](CCN5CCOCC5)CSc5ccccc5)c(S(=O)(=O)C(F)(F)F)c4)cc3)CC2)C1`, the Potency is 1 nM (active).

Turning to `CCn1cc(-c2ccnc3[nH]c(-c4cccc(CN(C)C)c4)cc23)c(-c2ccc(NC(=O)N(C)C)cc2)n1`, the Potency was 187 nM (active).

For `O=C(c1ccc(Nc2nccc(-c3cc4ccccc4s3)n2)cc1)N1CCC(N2CCCC2)CC1`, the Potency is 2350 nM (active).
